Compounds without any hit were thinned out: in the full panel of roughly 83,000, 20% have a hit.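 Negative percent growth values reflect cell death: -40 means 40% of the cells present at the start died, and -100 means all died.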 A number with no mark means an inactive call. Active and inactive are the calls of the source. The calls were made as follows: active = growth percent below 10; inactive = the rest.
Each compound was assayed on HL-60(TB) leukemia (assay: NCI-60 one-dose screen, 48 h (100 = growth as untreated, 0 = no growth, -100 = all killed)). Details: 10 µM unless noted.

SMILES	growth
COc1cc(-c2nc3ccccc3o2)cc(CN2CCN(c3ccccc3)CC2)c1O	71.3%
COc1ccc(S(=O)(=O)N2CCCCC2)cc1NC(=O)c1[nH]c(C)c2c1CCCCC2=O	-10.9% (active)
COc1ccc(/C=N\Nc2nc(SCCC(C)C)nc(-c3ccc(OC)cc3)c2C#N)cc1	34%
Oc1c(Cl)cc(Cl)c2ccc(Cn3cc(-c4cccc(C(F)(F)F)c4)nn3)nc12	-18.9% (active)
COc1cc(C2CC(c3cccc(Nc4ccncc4)c3)=NN2c2cc(Cl)cc(Cl)c2)cc(OC)c1OC (centres undefined)	-44.7% (active)
Cc1c(O)cccc1O	110%
Cc1cc(N/N=C/c2nc(-c3ccc(Br)cc3)oc2C)c2cc(Cl)ccc2n1	-0.0323% (active)
O=C1CCCCN1CCCCC#Cc1cccc(C#Cc2cccnc2)c1	-23.2% (active)
O=C(N/N=C/c1ccc([N+](=O)[O-])cc1)c1ccc2nc(-c3ccc(Cl)cc3)[nH]c2c1	6.58% (active)
Cc1cc(C)c(NC(=O)c2sc3nc4c(cc3c2N)C(=O)CCC4)c(C)c1	14.6%
CN1CCN(CCCOc2ccc3nc(Nc4ccc(F)c(F)c4)ccc3c2)CC1	46.8%
COc1cc(C(=O)N/N=C/c2cc3cc(OCc4ccccc4)ccc3nc2OC)cc(OC)c1OC	98.9%
Nc1ncnc2c1ncn2C1OC(COP(=O)(O)O)C(O)C1O (centres undefined)	102%
COc1cccc2c(N=NC(=O)c3ccc(S(N)(=O)=O)cc3)c(O)[nH]c12	98.4%
CC(C)(C)c1nc(-c2ccc(O)c(O)c2)cs1	-5.29% (active)
Nc1ccccc1C#Cc1ccccc1C#Cc1ccc(OCCCCCCOc2ccc(C#Cc3ccccc3C#Cc3ccccc3N)cc2)cc1	110%
O=[N+]([O-])C1CC2C=CC1C2 (centres undefined)	97.6%
O=C1Nc2ccccc2/C1=C/c1cccs1	107%
CC1CCc2c(sc(NC(=O)CSc3nnc4ccccn34)c2C(N)=O)C1 (centres undefined)	74.9%
CC1c2ccccc2N(S(=O)(=O)c2ccccc2)C1C (centres undefined)	67.6%

SMILES	growth
Nc1nccc(OCCO)n1	88.5%
CNC(C)[C@H]1CCC2C3CC=C4C(=O)[C@@H](NC(=O)C=C(C)C)CC[C@]4(C)C3CC[C@@]21C (some centres undefined)	-67% (active)
O=C1Nc2ccccc2/C1=N/N1C(=O)CN(CCCl)C1=O	96.3%
CCc1ccc(Nc2ncnc3c2cnn3-c2cccc(Br)c2)cc1	114%
O=S(=O)(Nc1cc(Sc2cccc3cccnc23)c(O)c2ccccc12)c1ccc(F)cc1	-21.9% (active)
CCc1oc2ccccc2c1C(=O)c1cc(I)c(O)c(I)c1	10.1%
CC1=CC(=NC(=O)CBr)C=C/C1=N\S(=O)(=O)c1ccccc1	67.2%
N=C1c2nc3n(c2C(=O)c2nc4n(c21)CCCCC4)CCCCC3	103%
COc1cccc(-c2nn(-c3ccccc3)cc2-c2ccnc(NCCNS(=O)(=O)c3ccc(Cl)cc3)c2)c1	7.06% (active)
COc1ccc(-c2nn(C(=O)c3cc(OC)c(OC)c(OC)c3)c3cc(N)ccc23)cc1	5.67% (active)
CN1CCN(c2nc(NCCCNc3ccnc4cc(Cl)ccc34)c3ccccc3n2)CC1	15%
CCCc1nc2ccccn2c1Nc1ccc(C(=O)NO)cc1	111%
Fc1cccc(CNc2c3ccccc3nc3ccccc23)c1	47%
Cc1c(Cn2c(C)nc3c(C(=O)O)cc(N4CCOCC4)cc32)cccc1C(F)(F)F	78.6%
CN1CCN(Cn2nc(-c3cc(Cl)cc(Cl)c3Cl)oc2=S)CC1	82%
O=C1/C(=C2\SC(=S)N(C3CC3)C2=O)SC(=S)N1C1CC1	104%
CCOC(=O)C#Cc1c(CC(=O)OCC)nnn1[C@H]1O[C@@H](CO)[C@@H]2OC(C)(C)O[C@@H]21	38%
COc1ccc2c(c1)cn1c3ccc(O)cc3nc(N)c21	-15.8% (active)
COc1ccc(-c2nn(-c3cccc(Cl)c3)cc2-c2cc(-c3ccccc3)nc(N)n2)cc1	56.3%

— PubChem BioAssay (NCI)
